Measurements reported in the supplement of paper PMC11732987, “Enantioselective OTUD7B fragment discovery through chemoproteomics screening and high-throughput optimisation” (Communications Chemistry, 2025).

Experiments:
Assay in all cases: log2 ratio of Biotin-Ahx-Ub-VS probe labelling (fragment/DMSO); higher = less target engagement (more negative = stronger competition), active = hit call of the paper (q ≤ 0.05, log2 ratio ≤ -1)
Conditions in all cases: compound concentration: 200 uM; treatment time: 3 h
[1] = target: T1, USP42 (UniProt Q9H9J4)
T1 sequence (whole entry): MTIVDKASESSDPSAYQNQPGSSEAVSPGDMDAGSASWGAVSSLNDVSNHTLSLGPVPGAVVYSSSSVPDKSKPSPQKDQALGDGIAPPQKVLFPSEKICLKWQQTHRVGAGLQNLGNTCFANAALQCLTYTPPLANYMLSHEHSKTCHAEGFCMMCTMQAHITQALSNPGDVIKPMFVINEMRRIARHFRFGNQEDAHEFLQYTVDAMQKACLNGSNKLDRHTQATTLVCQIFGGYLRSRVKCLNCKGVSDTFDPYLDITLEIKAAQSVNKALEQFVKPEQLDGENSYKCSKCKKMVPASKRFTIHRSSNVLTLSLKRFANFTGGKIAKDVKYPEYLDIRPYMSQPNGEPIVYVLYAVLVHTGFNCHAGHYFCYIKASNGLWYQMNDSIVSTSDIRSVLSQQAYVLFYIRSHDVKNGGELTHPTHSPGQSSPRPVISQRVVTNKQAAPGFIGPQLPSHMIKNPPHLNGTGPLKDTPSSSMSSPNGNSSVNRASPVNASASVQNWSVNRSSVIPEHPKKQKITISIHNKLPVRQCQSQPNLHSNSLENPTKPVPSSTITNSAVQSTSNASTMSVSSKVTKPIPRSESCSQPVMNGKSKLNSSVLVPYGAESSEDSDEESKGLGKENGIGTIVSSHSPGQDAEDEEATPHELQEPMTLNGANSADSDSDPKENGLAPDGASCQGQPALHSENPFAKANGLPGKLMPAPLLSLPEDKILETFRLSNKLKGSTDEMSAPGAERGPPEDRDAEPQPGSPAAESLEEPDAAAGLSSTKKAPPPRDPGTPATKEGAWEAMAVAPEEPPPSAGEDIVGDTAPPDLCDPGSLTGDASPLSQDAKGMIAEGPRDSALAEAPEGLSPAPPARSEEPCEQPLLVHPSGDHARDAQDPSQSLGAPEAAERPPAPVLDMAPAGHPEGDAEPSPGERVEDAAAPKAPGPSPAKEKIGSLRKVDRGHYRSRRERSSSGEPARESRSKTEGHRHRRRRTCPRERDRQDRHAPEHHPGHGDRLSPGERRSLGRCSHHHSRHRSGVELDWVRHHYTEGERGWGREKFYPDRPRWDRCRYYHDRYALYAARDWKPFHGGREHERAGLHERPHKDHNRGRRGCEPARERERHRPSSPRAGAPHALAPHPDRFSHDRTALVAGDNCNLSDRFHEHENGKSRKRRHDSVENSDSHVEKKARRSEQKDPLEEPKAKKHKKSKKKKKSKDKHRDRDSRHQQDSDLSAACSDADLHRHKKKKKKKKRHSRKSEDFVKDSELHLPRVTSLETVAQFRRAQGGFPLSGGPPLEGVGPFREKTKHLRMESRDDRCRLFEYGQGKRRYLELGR
Procedure, shortened: (§1)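 Using Biotin-Ahx-Ub-VS at 0.5 µM final for 1 h, DUBs were labelled in HEK293T lysate (495 µg per sample) that had first been treated in triplicate with fragment at 200 µM or vehicle for 3 h. NeutrAvidin enrichment, LysC and trypsin digestion and diaPASEF LC-MS/MS followed. Spectronaut label-free quantities were global-median-normalised. Values are average log2 fragment/vehicle ratios by unpaired t-test, using proteins with ≥2 unique peptides.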

[2] = target: USP46 (UniProt P62068)
Procedure, shortened: as §1

[3] = target: T2, USP47 (UniProt Q96K76)
T2 sequence (whole entry): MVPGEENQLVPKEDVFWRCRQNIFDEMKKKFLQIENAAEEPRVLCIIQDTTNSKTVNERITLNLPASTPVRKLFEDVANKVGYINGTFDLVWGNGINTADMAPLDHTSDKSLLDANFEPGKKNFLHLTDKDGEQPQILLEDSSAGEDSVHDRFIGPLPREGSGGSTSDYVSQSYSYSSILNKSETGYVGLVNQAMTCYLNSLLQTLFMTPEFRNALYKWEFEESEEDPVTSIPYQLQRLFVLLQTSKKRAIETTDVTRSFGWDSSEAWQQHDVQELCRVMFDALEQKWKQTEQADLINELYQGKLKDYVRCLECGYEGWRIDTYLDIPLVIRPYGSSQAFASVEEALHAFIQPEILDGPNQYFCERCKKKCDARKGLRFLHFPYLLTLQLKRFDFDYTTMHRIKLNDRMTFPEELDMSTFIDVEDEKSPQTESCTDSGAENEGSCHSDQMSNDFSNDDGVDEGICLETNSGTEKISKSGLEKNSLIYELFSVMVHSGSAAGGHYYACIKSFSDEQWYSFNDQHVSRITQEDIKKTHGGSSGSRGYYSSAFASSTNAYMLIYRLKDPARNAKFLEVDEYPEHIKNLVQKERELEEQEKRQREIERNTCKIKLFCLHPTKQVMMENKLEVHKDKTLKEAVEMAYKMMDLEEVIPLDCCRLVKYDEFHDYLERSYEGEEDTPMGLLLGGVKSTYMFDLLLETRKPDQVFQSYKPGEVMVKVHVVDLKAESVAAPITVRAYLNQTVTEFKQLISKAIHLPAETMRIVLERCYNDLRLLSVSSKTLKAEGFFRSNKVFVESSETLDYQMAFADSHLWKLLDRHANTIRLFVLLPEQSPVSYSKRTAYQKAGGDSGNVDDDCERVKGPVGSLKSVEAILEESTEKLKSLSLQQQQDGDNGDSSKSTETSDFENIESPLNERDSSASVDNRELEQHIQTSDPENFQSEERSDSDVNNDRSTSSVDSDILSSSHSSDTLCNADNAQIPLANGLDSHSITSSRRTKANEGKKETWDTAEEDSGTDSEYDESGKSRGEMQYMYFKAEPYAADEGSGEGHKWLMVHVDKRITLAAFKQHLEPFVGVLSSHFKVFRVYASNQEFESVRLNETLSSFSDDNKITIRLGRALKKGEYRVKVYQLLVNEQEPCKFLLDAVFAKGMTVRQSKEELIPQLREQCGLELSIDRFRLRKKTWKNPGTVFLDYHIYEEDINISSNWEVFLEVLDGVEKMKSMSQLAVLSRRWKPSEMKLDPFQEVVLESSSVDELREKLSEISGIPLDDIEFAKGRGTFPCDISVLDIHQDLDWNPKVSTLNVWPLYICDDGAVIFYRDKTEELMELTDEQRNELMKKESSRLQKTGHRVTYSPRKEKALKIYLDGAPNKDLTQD
Procedure, shortened: as §1

[4] = target: T3, USP48 (UniProt Q86UV5)
T3 sequence (whole entry): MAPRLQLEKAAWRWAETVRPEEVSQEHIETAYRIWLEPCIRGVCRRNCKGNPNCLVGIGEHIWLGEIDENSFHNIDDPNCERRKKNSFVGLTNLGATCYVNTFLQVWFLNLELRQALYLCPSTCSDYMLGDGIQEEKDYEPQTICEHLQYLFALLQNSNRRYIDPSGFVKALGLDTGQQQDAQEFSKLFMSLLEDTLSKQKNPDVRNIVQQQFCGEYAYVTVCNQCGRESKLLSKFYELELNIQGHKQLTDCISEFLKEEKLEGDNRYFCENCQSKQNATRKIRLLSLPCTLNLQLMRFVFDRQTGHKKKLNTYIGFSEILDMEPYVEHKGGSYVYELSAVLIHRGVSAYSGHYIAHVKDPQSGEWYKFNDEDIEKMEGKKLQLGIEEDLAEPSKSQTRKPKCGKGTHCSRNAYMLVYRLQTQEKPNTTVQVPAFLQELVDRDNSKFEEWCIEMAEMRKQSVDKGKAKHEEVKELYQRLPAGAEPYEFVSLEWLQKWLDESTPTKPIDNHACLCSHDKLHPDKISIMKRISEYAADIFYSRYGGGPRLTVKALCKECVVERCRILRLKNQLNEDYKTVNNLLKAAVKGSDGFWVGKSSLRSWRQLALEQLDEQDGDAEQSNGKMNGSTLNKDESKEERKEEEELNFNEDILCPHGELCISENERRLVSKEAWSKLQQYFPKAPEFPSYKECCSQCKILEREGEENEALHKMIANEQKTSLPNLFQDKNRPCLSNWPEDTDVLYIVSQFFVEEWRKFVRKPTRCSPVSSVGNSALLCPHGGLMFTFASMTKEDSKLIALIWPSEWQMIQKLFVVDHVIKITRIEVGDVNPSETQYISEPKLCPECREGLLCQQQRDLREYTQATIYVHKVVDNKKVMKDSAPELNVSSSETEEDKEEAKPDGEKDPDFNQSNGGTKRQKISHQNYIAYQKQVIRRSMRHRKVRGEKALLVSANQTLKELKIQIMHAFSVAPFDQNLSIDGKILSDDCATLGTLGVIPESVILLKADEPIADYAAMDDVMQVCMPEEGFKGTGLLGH
Procedure, shortened: as §1

[5] = target: T4, USP5 (UniProt P45974)
T4 sequence (whole entry): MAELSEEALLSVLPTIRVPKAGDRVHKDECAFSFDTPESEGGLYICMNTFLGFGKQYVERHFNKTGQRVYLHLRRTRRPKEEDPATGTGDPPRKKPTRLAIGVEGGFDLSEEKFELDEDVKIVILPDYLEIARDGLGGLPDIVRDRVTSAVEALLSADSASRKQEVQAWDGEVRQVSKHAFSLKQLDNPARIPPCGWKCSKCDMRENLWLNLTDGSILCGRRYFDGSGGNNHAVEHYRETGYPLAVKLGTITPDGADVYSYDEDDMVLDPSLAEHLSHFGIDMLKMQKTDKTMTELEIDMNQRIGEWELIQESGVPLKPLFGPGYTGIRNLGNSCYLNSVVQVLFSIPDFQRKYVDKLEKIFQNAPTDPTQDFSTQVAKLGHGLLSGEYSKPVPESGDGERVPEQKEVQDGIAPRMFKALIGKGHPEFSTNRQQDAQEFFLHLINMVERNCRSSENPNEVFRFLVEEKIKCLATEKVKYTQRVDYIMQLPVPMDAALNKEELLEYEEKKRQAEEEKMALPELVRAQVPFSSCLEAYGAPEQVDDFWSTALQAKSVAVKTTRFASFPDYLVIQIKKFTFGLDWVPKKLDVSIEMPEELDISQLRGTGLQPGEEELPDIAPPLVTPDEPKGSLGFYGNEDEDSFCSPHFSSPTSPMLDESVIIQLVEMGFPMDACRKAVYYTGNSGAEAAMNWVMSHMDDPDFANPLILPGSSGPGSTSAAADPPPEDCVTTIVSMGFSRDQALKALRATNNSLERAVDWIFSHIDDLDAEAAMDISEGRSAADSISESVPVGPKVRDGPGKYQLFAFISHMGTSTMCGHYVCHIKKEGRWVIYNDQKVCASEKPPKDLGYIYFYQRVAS
Procedure, shortened: as §1

[6] = target: USP54 (UniProt Q70EL1)
Procedure, shortened: as §1

[7] = target: USP7 (UniProt Q93009)
Procedure, shortened: as §1

[8] = target: T5, USP8 (UniProt P40818)
T5 sequence (whole entry): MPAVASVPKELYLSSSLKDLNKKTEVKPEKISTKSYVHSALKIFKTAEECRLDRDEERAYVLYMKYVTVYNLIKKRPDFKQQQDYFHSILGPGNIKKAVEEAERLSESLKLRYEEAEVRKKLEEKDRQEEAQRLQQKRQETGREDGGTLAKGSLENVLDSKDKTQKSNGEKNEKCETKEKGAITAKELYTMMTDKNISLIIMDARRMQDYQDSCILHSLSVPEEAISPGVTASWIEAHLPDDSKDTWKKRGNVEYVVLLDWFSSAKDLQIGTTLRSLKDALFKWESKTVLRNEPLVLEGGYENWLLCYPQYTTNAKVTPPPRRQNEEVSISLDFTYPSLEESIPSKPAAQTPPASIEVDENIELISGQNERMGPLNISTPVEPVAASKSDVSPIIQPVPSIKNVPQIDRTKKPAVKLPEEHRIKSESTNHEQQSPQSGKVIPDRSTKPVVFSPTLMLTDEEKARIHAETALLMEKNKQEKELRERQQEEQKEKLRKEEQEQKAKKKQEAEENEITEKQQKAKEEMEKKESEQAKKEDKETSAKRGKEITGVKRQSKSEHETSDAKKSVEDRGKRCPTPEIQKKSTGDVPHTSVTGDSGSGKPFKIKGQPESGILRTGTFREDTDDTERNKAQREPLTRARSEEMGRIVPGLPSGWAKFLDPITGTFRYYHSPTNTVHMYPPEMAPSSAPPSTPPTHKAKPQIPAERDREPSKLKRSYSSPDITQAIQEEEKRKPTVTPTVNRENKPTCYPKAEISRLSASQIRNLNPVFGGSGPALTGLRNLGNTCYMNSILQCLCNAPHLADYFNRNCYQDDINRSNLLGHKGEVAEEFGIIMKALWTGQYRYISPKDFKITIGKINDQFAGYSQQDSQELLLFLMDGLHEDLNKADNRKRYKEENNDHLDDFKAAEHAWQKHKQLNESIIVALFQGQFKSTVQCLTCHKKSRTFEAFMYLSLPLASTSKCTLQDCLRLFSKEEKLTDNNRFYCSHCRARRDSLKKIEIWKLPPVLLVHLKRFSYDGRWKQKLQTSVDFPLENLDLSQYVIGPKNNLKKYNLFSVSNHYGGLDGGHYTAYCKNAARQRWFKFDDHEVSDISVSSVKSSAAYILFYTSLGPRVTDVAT
Procedure, shortened: as §1

[9] = target: USP9X (UniProt Q93008)
Procedure, shortened: as §1

[10] = target: UniProt O00487
Procedure, shortened: as §1

Measured: log2 ratio of Biotin-Ahx-Ub-VS probe labelling

Sequence of USP46 (P62068 whole entry): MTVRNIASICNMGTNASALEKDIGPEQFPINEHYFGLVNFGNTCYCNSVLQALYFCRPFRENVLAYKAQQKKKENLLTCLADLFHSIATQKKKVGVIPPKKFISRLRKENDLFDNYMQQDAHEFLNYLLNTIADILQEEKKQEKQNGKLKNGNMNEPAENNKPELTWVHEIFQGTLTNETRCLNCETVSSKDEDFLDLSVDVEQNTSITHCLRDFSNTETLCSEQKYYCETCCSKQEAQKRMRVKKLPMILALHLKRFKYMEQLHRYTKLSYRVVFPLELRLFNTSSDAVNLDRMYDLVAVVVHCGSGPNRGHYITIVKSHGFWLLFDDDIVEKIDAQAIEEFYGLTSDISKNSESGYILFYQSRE
Sequence of USP7 (Q93009 whole entry, looked up): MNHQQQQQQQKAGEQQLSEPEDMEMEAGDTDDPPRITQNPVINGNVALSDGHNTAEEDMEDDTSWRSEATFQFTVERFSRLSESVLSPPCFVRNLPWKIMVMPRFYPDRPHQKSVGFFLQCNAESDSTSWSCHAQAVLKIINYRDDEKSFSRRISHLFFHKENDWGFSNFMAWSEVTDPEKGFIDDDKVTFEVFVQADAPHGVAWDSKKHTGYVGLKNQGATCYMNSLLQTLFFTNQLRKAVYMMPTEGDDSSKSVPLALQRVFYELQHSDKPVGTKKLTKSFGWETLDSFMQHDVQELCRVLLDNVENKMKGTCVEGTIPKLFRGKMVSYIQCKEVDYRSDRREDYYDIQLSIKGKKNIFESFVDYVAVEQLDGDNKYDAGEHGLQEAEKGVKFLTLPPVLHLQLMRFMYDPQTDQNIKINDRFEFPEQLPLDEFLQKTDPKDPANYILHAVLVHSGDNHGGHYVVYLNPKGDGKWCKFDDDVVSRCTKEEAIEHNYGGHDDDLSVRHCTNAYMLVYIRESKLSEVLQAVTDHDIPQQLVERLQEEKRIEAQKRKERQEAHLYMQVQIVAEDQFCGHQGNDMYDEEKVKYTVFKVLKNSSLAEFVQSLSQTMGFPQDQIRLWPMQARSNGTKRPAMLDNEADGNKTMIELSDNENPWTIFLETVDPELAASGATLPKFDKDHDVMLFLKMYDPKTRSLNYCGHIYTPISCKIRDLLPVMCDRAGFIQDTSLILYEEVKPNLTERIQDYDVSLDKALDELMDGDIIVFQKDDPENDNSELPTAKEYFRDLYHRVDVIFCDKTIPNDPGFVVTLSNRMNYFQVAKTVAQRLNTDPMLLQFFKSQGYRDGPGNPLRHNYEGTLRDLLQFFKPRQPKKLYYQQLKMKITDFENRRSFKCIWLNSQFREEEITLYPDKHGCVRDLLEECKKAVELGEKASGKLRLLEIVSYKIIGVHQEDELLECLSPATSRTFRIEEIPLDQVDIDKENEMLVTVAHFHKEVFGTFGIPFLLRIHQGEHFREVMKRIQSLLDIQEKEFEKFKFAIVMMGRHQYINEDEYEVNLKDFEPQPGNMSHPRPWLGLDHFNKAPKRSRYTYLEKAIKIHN
Sequence of USP54 (Q70EL1 whole entry): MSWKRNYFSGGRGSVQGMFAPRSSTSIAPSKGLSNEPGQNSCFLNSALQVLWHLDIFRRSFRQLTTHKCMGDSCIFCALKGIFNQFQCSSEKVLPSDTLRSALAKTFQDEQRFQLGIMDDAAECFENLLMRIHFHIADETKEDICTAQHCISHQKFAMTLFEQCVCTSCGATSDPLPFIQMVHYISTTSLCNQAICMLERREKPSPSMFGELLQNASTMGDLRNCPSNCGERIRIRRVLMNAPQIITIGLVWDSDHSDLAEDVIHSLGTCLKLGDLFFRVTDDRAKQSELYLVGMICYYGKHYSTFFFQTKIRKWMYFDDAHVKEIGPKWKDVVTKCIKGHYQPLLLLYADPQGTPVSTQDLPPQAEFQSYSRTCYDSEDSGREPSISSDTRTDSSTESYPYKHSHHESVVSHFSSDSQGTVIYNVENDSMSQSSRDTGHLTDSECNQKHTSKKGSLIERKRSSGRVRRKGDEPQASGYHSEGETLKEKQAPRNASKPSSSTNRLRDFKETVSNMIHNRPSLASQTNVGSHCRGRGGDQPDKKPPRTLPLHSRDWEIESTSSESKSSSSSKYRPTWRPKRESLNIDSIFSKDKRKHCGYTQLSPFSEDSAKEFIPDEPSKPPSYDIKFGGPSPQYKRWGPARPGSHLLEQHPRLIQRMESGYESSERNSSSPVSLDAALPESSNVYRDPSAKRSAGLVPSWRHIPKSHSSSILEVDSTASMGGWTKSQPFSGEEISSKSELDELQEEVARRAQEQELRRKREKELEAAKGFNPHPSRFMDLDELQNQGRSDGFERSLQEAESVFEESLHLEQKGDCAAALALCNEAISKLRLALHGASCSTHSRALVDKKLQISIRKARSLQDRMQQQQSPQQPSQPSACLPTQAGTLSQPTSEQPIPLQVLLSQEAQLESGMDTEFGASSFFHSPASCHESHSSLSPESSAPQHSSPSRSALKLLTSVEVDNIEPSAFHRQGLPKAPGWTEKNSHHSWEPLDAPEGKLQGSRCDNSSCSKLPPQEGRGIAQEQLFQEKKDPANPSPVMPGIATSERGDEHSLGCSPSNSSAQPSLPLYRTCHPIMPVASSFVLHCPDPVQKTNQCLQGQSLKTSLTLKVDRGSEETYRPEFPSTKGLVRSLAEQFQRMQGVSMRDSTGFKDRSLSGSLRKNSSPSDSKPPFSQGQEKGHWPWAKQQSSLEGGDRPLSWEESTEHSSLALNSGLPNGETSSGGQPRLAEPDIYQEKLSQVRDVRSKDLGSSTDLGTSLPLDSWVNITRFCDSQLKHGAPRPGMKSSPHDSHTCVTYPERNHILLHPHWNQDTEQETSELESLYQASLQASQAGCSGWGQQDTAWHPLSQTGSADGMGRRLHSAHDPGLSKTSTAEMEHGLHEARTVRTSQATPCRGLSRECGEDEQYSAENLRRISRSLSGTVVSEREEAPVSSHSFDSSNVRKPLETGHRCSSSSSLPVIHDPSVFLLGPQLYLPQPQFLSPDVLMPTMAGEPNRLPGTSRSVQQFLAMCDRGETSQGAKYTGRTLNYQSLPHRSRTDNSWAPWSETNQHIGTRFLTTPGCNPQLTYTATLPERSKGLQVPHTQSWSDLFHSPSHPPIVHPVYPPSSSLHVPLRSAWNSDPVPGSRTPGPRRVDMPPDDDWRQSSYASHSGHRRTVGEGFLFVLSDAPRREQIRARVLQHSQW
Sequence of UniProt O00487 (O00487 whole entry): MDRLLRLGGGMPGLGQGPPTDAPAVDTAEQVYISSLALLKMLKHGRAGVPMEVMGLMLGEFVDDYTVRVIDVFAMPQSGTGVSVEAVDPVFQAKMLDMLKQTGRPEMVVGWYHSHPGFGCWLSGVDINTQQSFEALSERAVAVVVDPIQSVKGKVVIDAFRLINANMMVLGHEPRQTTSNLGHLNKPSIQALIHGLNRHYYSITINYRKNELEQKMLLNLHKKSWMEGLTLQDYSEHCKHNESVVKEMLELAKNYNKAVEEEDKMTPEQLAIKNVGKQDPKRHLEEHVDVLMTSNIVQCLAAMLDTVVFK

Cl.O=C(CCl)N1CCn2cncc2C1
inactive: [1] 0.404 | [2] -0.137 | [3] 0.174 | [4] -0.0876 | [5] -0.362 | [6] 0.158 | [7] -0.527 | [8] -0.217 | [9] -0.0687 | [10] -0.0669

Cc1cc(CC(C)NC(=O)CCl)n[nH]1 (stereo not given)
inactive: [1] -0.515 | [2] -0.086 | [3] 0.219 | [4] -0.0294 | [5] -0.0909 | [6] -0.195 | [7] -0.0248 | [8] -0.57 | [9] -0.345 | [10] -0.0204

CC(NC(=O)CCl)c1cc2n(n1)CCCC2.Cl (stereo not given)
inactive: [1] 0.487 | [2] -0.0285 | [3] 0.43 | [4] -0.017 | [5] -0.437 | [6] 0.53 | [7] -0.279 | [8] 0.0604 | [9] -0.0806 | [10] -0.00796

COCC[C@@H](NC(=O)CCl)c1ccccc1
inactive: [1] 0.331 | [2] 0.164 | [3] -0.122 | [4] -0.261 | [5] 0.0242 | [6] 0.235 | [7] -0.0296 | [8] -0.0978 | [9] -0.0244 | [10] -0.0153
